{"source": "PubChem BioAssay (NCATS)", "note": "A number with no mark means an inactive call. Calls come from the whole dose curve; as a rule, active = well fitted curve in the direction sought with a large enough effect; inconclusive = small, poorly fitted or top-dose-only effect, or another doubt; inactive = no such curve, though single readings can be large; an effect the other way counts as inactive or inconclusive. Results filed as inconclusive are left out.", "data": [{"molecular_target": "Ferritin light chain (Equus caballus) (UniProt P02791)", "sequence (P02791 2-175 limits assumed)": "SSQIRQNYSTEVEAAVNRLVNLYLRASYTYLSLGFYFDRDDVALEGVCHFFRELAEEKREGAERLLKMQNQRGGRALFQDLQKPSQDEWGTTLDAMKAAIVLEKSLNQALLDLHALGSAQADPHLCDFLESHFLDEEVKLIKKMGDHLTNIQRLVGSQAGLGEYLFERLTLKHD", "assay": "qHTS Validation Assay for Identification of Novel General Anesthetics (AID 2323); note: % is set by controls: 0 for no effect and ±100 for the full control effect", "details": "horse apoferritin, anesthetic-site fluorescent probe displacement; series mostly up to 76.9 µM; activity change, negative = inhibition: at the top concentration", "summary_of_the_method": "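Normalized fluorescence response, scaled between free 1-AMA and 1-AMA/apoferritin complex, fitted to a four-parameter Hill equation for concentration-effect values. Binding mix: 10 uM horse-spleen apoferritin, 50% saturated 1-AMA in PBS; read 380/535 nm after 10 min.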", "units": {"activity change, negative = inhibition": "%"}, "values": [{"smiles": "CCOC(=O)N1CCC(=C2c3ccc(Cl)cc3CCc3cccnc32)CC1", "activity change, negative = inhibition": 98.9}, {"smiles": "NNCCc1ccccc1", "activity change, negative = inhibition": -2.04}, {"smiles": "NCCc1ccc(O)c(O)c1", "activity change, negative = inhibition": -4.16}, {"smiles": "Cc1[nH]c(=O)c(C#N)cc1-c1ccncc1", "activity change, negative = inhibition": -4.3}, {"smiles": "NC[C@H](O)c1ccc(O)c(O)c1", "activity change, negative = inhibition": -0.791}, {"smiles": "Cc1[nH]c(=O)c(C#N)cc1-c1ccc2nccn2c1", "activity change, negative = inhibition": 38.1}, {"smiles": "O=C1CCc2cc(OCCCCc3nnnn3C3CCCCC3)ccc2N1", "activity change, negative = inhibition": -15.9}, {"smiles": "Cc1oncc1C(=O)Nc1ccc(C(F)(F)F)cc1", "activity change, negative = inhibition": -11.3}, {"smiles": "Nc1nc2ccc(OC(F)(F)F)cc2s1", "activity change, negative = inhibition": -12.9}, {"smiles": "Nc1nc2c(ncn2COCCO)c(=O)[nH]1", "activity change, negative = inhibition": -1.79}, {"smiles": "Clc1cccc(Cl)c1NC1=NCCN1", "activity change, negative = inhibition": -4.39}, {"smiles": "Cn1cnc([N+](=O)[O-])c1Sc1ncnc2nc[nH]c12", "activity change, negative = inhibition": -1.96}, {"smiles": "CCOC(=O)C1=C[C@]2(CC)CCCN3CCc4c(n1c1ccccc41)[C@@H]32", "activity change, negative = inhibition": 9.13}]}, {"molecular_target": "ATP-dependent DNA helicase Q1 (Homo sapiens) (UniProt P46063)", "sequence (P46063 whole entry, looked up)": "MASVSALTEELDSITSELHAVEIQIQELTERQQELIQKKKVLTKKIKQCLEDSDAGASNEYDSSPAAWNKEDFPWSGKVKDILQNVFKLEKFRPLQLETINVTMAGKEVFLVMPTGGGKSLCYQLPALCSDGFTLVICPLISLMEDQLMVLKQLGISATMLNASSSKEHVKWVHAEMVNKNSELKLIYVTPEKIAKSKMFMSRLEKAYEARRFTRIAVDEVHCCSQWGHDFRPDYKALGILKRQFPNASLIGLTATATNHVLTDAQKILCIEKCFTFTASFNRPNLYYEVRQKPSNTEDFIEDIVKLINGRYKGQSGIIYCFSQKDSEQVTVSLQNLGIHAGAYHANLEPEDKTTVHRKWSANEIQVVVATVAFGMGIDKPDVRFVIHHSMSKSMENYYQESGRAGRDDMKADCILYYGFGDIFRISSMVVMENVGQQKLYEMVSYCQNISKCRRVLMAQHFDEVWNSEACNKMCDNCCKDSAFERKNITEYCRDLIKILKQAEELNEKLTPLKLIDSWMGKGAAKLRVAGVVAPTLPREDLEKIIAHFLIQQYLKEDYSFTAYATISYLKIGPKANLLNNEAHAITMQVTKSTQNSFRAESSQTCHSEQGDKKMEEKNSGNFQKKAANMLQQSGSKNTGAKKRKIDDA", "assay": "qHTS Validation Assay for Inhibitors of RecQ-Like Dna Helicase 1 (RECQ1) (AID 2353);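 note: plate controls were DMSO vehicle for no effect and enzyme-free control for full effect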", "details": "recombinant RECQ1 helicase DNA unwinding assay; series mostly up to 25.6 µM; activity change, negative = inhibition: at the top concentration", "summary_of_the_method": "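50 nM RECQ1T1 preincubated 15 min with compound in Tris pH 8.0 buffer with MgCl2, DTT, Tween-20 and 2.5 ug/ml poly(dI-dC); started with 200 nM TAMRA/BHQ-2 forked duplex and 2 mM ATP. Unwinding read as fluorescence (525/598 nm), two reads 2 h apart.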", "units": {"activity change, negative = inhibition": "%"}, "values": [{"smiles": "CCOC(=O)N1CCC(=C2c3ccc(Cl)cc3CCc3cccnc32)CC1", "activity change, negative = inhibition": -7.06}, {"smiles": "NNCCc1ccccc1", "activity change, negative = inhibition": -0.995}, {"smiles": "NC(N)=NC(=O)c1nc(Cl)c(N)nc1N", "activity change, negative = inhibition": 20.5}, {"smiles": "NCCc1ccc(O)c(O)c1", "activity change, negative = inhibition": 0.253}, {"smiles": "Cc1[nH]c(=O)c(C#N)cc1-c1ccncc1", "activity change, negative = inhibition": -0.634}, {"smiles": "NC[C@H](O)c1ccc(O)c(O)c1", "activity change, negative = inhibition": 2.25}, {"smiles": "Cc1[nH]c(=O)c(C#N)cc1-c1ccc2nccn2c1", "activity change, negative = inhibition": 2.96}, {"smiles": "O=C1CCc2cc(OCCCCc3nnnn3C3CCCCC3)ccc2N1", "activity change, negative = inhibition": -2.86}, {"smiles": "Cc1oncc1C(=O)Nc1ccc(C(F)(F)F)cc1", "activity change, negative = inhibition": -5.83}, {"smiles": "Nc1nc2ccc(OC(F)(F)F)cc2s1", "activity change, negative = inhibition": 5.26}, {"smiles": "Nc1nc2c(ncn2COCCO)c(=O)[nH]1", "activity change, negative = inhibition": 1.64}, {"smiles": "Clc1cccc(Cl)c1NC1=NCCN1", "activity change, negative = inhibition": -0.998}, {"smiles": "c1ccc([C@H]2CN3CCSC3=N2)cc1", "activity change, negative = inhibition": -1.82}, {"smiles": "Cn1cnc([N+](=O)[O-])c1Sc1ncnc2nc[nH]c12", "activity change, negative = inhibition": 0.337}, {"smiles": "CCC(C)N(C)C(=O)c1cc2ccccc2c(-c2ccccc2Cl)n1", "note": "(stereo not given)", "activity change, negative = inhibition": -0.162}, {"smiles": "CCOC(=O)C1=C[C@]2(CC)CCCN3CCc4c(n1c1ccccc41)[C@@H]32", "activity change, negative = inhibition": -8.86}, {"smiles": "OC(CN1CCC(Cc2ccc(F)cc2)CC1)c1ccc(Cl)cc1", "note": "(stereo not given)", "activity change, negative = inhibition": -5.14}]}, {"tested_on": "not listed separately", "assay": "Cytometric Cell-Based qHTS for Inhibitors of the mTORC1 Signaling Pathway in MEF (Tsc2-/-, p53-/-) Cells (AID 2660);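 note: percent of cells above a phospho-rpS6 to PI ratio cutoff in each well; plate controls were DMSO for no effect and rapamycin for full effect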", "details": "mTORC1 pathway cytometry; series mostly up to 38.3 µM; activity change, negative = inhibition: at the top concentration", "summary_of_the_method": "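Tsc2-/-, p53-/- MEFs (empty vector) exposed to compound 24 h at 37 C, fixed, stained with Alexa-488 anti-phospho-rpS6 Ser235/236 and propidium iodide. Acumen laser scanning; phospho-S6/PI ratio thresholded against 7.5 nM rapamycin, reported as % positive cells.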", "units": {"activity change, negative = inhibition": "%"}, "values": [{"smiles": "CCOC(=O)N1CCC(=C2c3ccc(Cl)cc3CCc3cccnc32)CC1", "activity change, negative = inhibition": 2.45}, {"smiles": "O=C(Nc1nc2ccccc2n1CCN1CCOCC1)c1cccc([N+](=O)[O-])c1", "activity change, negative = inhibition": -21.4}, {"smiles": "C[C@]12CCC(=O)C=C1CC[C@@H]1[C@@H]2[C@@H](O)C[C@@]2(C)[C@H]1CC[C@]2(O)C(=O)CO", "activity change, negative = inhibition": -13.9}, {"smiles": "O=C(O)COCCN1CCN(C(c2ccccc2)c2ccc(Cl)cc2)CC1", "note": "(stereo not given)", "activity change, negative = inhibition": 3.85}, {"smiles": "NNCCc1ccccc1", "activity change, negative = inhibition": -8.99}, {"smiles": "NC(N)=NC(=O)c1nc(Cl)c(N)nc1N", "activity change, negative = inhibition": 7.63}, {"smiles": "NCCc1ccc(O)c(O)c1", "activity change, negative = inhibition": 5.27}, {"smiles": "Cc1[nH]c(=O)c(C#N)cc1-c1ccncc1", "activity change, negative = inhibition": 4.03}, {"smiles": "NC[C@H](O)c1ccc(O)c(O)c1", "activity change, negative = inhibition": 1.57}, {"smiles": "Cc1[nH]c(=O)c(C#N)cc1-c1ccc2nccn2c1", "activity change, negative = inhibition": -9.39}, {"smiles": "Cc1cccc(-c2[nH]c(C(C)(C)C)nc2-c2ccc3nccnc3c2)n1", "activity change, negative = inhibition": -18.8}, {"smiles": "OC(CCN1CCCCC1)(c1ccccc1)C1CC2C=CC1C2", "note": "(stereo not given)", "activity change, negative = inhibition": -1.31}, {"smiles": "O=C1CCc2cc(OCCCCc3nnnn3C3CCCCC3)ccc2N1", "activity change, negative = inhibition": 6.17}, {"smiles": "Cc1oncc1C(=O)Nc1ccc(C(F)(F)F)cc1", "activity change, negative = inhibition": -2.74}, {"smiles": "Nc1ncnc2nc(-c3ccc(N4CCOCC4)nc3)cc(-c3cccc(Br)c3)c12", "activity change, negative = inhibition": -4.75}, {"smiles": "Nc1nc2ccc(OC(F)(F)F)cc2s1", "activity change, negative = inhibition": -1.35}, {"smiles": "Nc1nc2c(ncn2COCCO)c(=O)[nH]1", "activity change, negative = inhibition": 3.24}, {"smiles": "Clc1cccc(Cl)c1NC1=NCCN1", "activity change, negative = inhibition": 2.61}, {"smiles": "c1ccc([C@H]2CN3CCSC3=N2)cc1", "activity change, negative = inhibition": -0.311}, {"smiles": "CC(C)(Sc1ccc(CCN(CCCCC2CCCCC2)C(=O)NC2CCCCC2)cc1)C(=O)O", "activity change, negative = inhibition": 14}, {"smiles": "Cn1cnc([N+](=O)[O-])c1Sc1ncnc2nc[nH]c12", "activity change, negative = inhibition": 7.04}, {"smiles": "CCC(C)N(C)C(=O)c1cc2ccccc2c(-c2ccccc2Cl)n1", "note": "(stereo not given)", "activity change, negative = inhibition": -0.0965}, {"smiles": "Oc1ccc(C2CNCCc3c2cc(O)c(O)c3Cl)cc1", "note": "(stereo not given)", "activity change, negative = inhibition": -0.713}, {"smiles": "CCOC(=O)C1=C[C@]2(CC)CCCN3CCc4c(n1c1ccccc41)[C@@H]32", "activity change, negative = inhibition": -2.32}, {"smiles": "OC(CN1CCC(Cc2ccc(F)cc2)CC1)c1ccc(Cl)cc1", "note": "(stereo not given)", "activity change, negative = inhibition": 0.779}]}]}
